Among all 39,000 compounds or so, about 1,500 (3.8%) were called active. The list comes from a sample in which actives are over-represented; it also holds similar structures and randomly drawn compounds.

The test relates to HSkMC (human skeletal muscle cells). Kind of test: cytotoxicity call (relative viability < 0.9). The settings on record: 10 µM.
For `COc1ccc(CN(C)C[C@@H]2Oc3ccc(NC(=O)CCN4CCOCC4)cc3CC(=O)N([C@@H](C)CO)C[C@@H]2C)cc1`, the cytotoxicity call was “inactive”.
In the case of `O=C(CCNCCO)c1ccccc1` it was “inactive”.
The result for `CC(C)NC(=O)N[C@H]1C=C[C@H](CC(=O)NCCN2CCCC2)O[C@H]1CO` reads “inactive”; that for `CC(CCC(=O)NCC(=O)O)C1CCC2C3C(O)CC4CC(O)CCC4(C)C3CC(O)C12C` (stereo not drawn), “inactive”; that for `COc1ccccc1S(=O)(=O)N[C@H]1CC[C@H](CCNC(=O)C2CCOCC2)O[C@H]1CO`, “inactive”.
In the case of `C[C@H]1CN([C@@H](C)CO)S(=O)(=O)c2ccc(C#Cc3ccc(F)cc3)cc2O[C@@H]1CN(C)C(=O)c1ccccn1` it was “inactive”; in that of `COc1cccc(S(=O)(=O)Nc2ccc3c(c2)[C@@H]2C[C@H](CC(=O)NCc4cccc(F)c4)O[C@@H](CO)[C@@H]2O3)c1`, “inactive”; in that of `C[C@H]1CCCCO[C@H](CN(C)Cc2ccccc2)[C@@H](C)CN([C@@H](C)CO)C(=O)c2cc(NC(=O)Nc3ccc(F)cc3)ccc2O1`, “inactive”.
For the compound `CCc1nc2ccc(C(=O)Nc3cccc(OCC(=O)N(C)C)c3)cn2c1N(C)Cc1cc2ccccc2s1`, the cytotoxicity call is “inactive”.
In the case of `CS(=O)(=O)O.Oc1ccc(C2CNCCc3c2cc(O)c(O)c3Cl)cc1` (stereo not drawn) it was “inactive”; in that of `C[C@H]1CN([C@@H](C)CO)S(=O)(=O)c2ccc(-c3cccnc3)cc2O[C@@H]1CN(C)CC1CCOCC1`, “inactive”; in that of `Cc1cc(C(=O)Nc2cccc3c2O[C@H](CN(C)C(=O)Nc2ccc4c(c2)OCO4)[C@@H](C)CN([C@H](C)CO)C3=O)n(C)n1`, “inactive”.
In the case of `C[C@@H]1CN([C@H](C)CO)C(=O)c2c(c3ccccc3n2C)-c2ccccc2CO[C@H]1CN(C)C(=O)c1cc(Cl)cc(Cl)c1` it was “active”; in that of `C[C@H]1CN([C@@H](C)CO)C(=O)Cc2cc(NC(=O)Nc3cccc(C(F)(F)F)c3)ccc2O[C@H]1CN(C)S(=O)(=O)c1ccc(Cl)cc1`, “active”.
The result for `C[C@H](CO)N1C[C@H](C)[C@@H](CN(C)C(=O)c2ccncc2)Oc2cc(-c3cccc(C#N)c3)ccc2S1(=O)=O` reads “inactive”; that for `C[C@@H]1CN([C@H](C)CO)C(=O)c2cc(N(C)C)ccc2O[C@@H](C)CCCCO[C@H]1CN(C)C(=O)Nc1ccc(C(F)(F)F)cc1`, “inactive”.
`Cc1ccc(-c2ccc3c(c2)O[C@H](CN(C)C(=O)Nc2ccc(C(F)(F)F)cc2)[C@H](C)CN([C@H](C)CO)S3(=O)=O)cc1`: the cytotoxicity call was “inactive”.
In the case of `COc1ccc(S(=O)(=O)Nc2ccc3c(c2)CC(=O)N([C@@H](C)CO)C[C@@H](C)[C@H](CN(C)C(=O)NC(C)C)O3)cc1` it was “inactive”; in that of `COc1ccc2c3c([nH]c2c1)[C@H](CO)N(Cc1ccc(cc1)Cl)C[C@]13CCN(CC1)Cc1ccccc1`, “active”; in that of `COc1cc2c(cc1O)CCN[C@]21CS[C@@H]2c3c(OC(C)=O)c(C)c4c(c3[C@H](COC1=O)N1[C@@H]2[C@H]2c3c(cc(C)c(OC)c3O)C[C@@H]([C@@H]1O)N2C)OCO4`, “active”.
The result for `C[C@@H]1CN([C@@H](C)CO)C(=O)c2cc(NS(=O)(=O)c3ccc(Cl)cc3)ccc2O[C@@H](C)CCCCO[C@H]1CN(C)S(=O)(=O)c1ccc(F)cc1` reads “inactive”; that for `C[C@@H]1CN([C@@H](C)CO)C(=O)c2cc(NC(=O)Nc3ccccc3)ccc2O[C@@H](C)CCCCO[C@H]1CN(C)S(=O)(=O)c1cccs1`, “inactive”; that for `O=C(C[C@H]1CC[C@H]2[C@@H](COC[C@@H](O)CN2Cc2ccccc2F)O1)N[C@@H]1CCN(Cc2ccccc2)C1`, “inactive”.
The result for `COc1ccc(S(=O)(=O)Nc2cccc3c2O[C@H](CN(C)S(=O)(=O)c2ccc(C)cc2)[C@@H](C)CN([C@H](C)CO)C3=O)cc1` reads “inactive”.
Consider `COc1cc2ncnc(Nc3ccc(F)c(Cl)c3)c2cc1OCCCN1CCOCC1`, for which the cytotoxicity call is “inactive”.
The result for `C[C@@H]1CCCCO[C@@H](CN(C)C(=O)c2ccccc2)[C@@H](C)CN([C@H](C)CO)C(=O)c2cc(NC(=O)Cc3ccccc3)ccc2O1` reads “inactive”; that for `CC[C@@H](CO)NC(=O)c1ccc(N)cc1`, “inactive”; that for `C[C@@H]1CN([C@@H](C)CO)C(=O)c2cccc(NC(=O)c3ccc(-c4nccs4)cc3)c2O[C@@H]1CN(C)C(=O)Nc1ccc(C(F)(F)F)cc1`, “inactive”.
For `C[C@@H]1CCCCO[C@H](CN(C)Cc2ccc(C(F)(F)F)cc2)[C@H](C)CN([C@H](C)CO)C(=O)c2cc(NC(=O)Nc3ccc4c(c3)OCO4)ccc2O1`, the cytotoxicity call was “inactive”.
The result for `Cc1noc(C)c1S(=O)(=O)Nc1ccc2c(c1)C(=O)N([C@@H](C)CO)C[C@@H](C)[C@@H](CN(C)C(=O)Nc1ccc(C(F)(F)F)cc1)OCCCC[C@@H](C)O2` reads “inactive”.
In the case of `C[C@H](CO)N1C[C@H](C)[C@H](CN(C)C(=O)Nc2ccc(C(F)(F)F)cc2)OCCCC[C@H](C)Oc2ccc(NS(=O)(=O)c3ccc(Cl)cc3)cc2C1=O` it was “inactive”; in that of `O=C(C[C@H]1C=C[C@@H](NC(=O)c2ccncc2)[C@@H](CO)O1)NCc1ccncn1`, “inactive”.
In the case of `C=C1C(=O)OC2CC3(C)CCCC(C)C3=CC12` (stereo not drawn) it was “active”; in that of `C[C@H](CO)N1C[C@H](C)[C@@H](CN(C)Cc2ccccc2)Oc2ccc(NC(=O)Nc3ccc(C(F)(F)F)cc3)cc2C1=O`, “active”; in that of `C[C@H](CO)N1C[C@H](C)[C@@H](CN(C)CC2CCOCC2)Oc2cc(C#Cc3ccccc3F)ccc2S1(=O)=O`, “inactive”.
Consider `CCCCCN1CC=C[C@@]23O[C@@H]4C=CCOC(=O)[C@@H]4[C@H]2C(=O)N([C@@H](C)CO)[C@@H]3C1=O`, for which the cytotoxicity call was “inactive”.
In the case of `Cc1ccc(S(=O)(=O)N(C)C[C@@H]2OCCCC[C@@H](C)Oc3ccc(NS(C)(=O)=O)cc3C(=O)N([C@@H](C)CO)C[C@H]2C)cc1` it was “inactive”; in that of `C[C@@H]1CN([C@H](C)CO)C(=O)Cc2cc(NC(=O)Nc3cccc4ccccc34)ccc2O[C@@H]1CN(C)S(=O)(=O)c1ccc(F)cc1`, “inactive”; in that of `CCCC#Cc1cnc2c(c1)C(=O)N([C@H](C)CO)C[C@H](C)[C@H](CN(C)S(=O)(=O)c1cn(C)cn1)O2`, “inactive”.
Take `C[C@@H]1CCCCO[C@H](CN(C)Cc2ccc3c(c2)OCO3)[C@@H](C)CN([C@H](C)CO)C(=O)c2cc(NC(=O)Nc3ccc(C(F)(F)F)cc3)ccc2O1`: the cytotoxicity call is “active”.
In the case of `C[C@H](CO)N1C[C@H](C)[C@H](CN(C)Cc2ccc(C(=O)Nc3ccccc3N)cc2)Oc2ccc(NC(=O)Cc3cn(C)c4ccccc34)cc2C1=O` it was “inactive”; in that of `COC[C@@H]1CN(C(=O)[C@H]2CCCN2C)N1`, “inactive”; in that of `CC(C)(N)CO.Cn1c(=O)c2[nH]c(Br)nc2n(C)c1=O`, “inactive”.

The values are drawn from the antibiotic and cytotoxicity screens of Wong et al. (2023).
